SMILES strings stand for the structures. Compounds without any hit were thinned out: in the full panel of roughly 83,000, 20% have a hit.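 The endpoint reported here, percent growth, reads 100 for growth as untreated, 0 for no net growth and -100 for all cells dead.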 Unmarked numbers belong to inactive results. The source made the active and inactive calls. How the source made its calls: active means growth percent below 10; inactive means the rest.

The subject of one experiment is SNB-75 CNS. Nature of the experiment: NCI-60 one-dose screen, 48 h (100 = growth as untreated, 0 = no growth, -100 = all killed). The settings on record: 10 µM unless noted.
Take `ClCCN(CCCl)C(c1ccccc1)c1ccc(Cl)cc1` (configuration not stated): the growth was 81.8%.
For the compound `CCCCn1cc(C(=O)/C(C#N)=C/c2cc3ccccc3nc2Cl)c2cc(OC)ccc21`, the growth is 75.4%.
As to `CCCCNCCc1ccccn1`, the growth was 104%.
Still for that read-out and setting: next, `CC(=O)C1C(=O)N(C)C(=O)N(C)C1=O`: 92.1%; `CC1(C)N=C(N)N=C(N)N1c1cccc(C(=O)Nc2cccc(S(=O)(=O)F)c2)c1`: 80.2%; `C[C@]12CC[C@@H]3C4=C(CC[C@H]3[C@@H]1CC[C@@H]2O)CC(=O)CC4`: 101%.
As for `Oc1ccccc1OB(Oc1ccccc1O)N(CCCl)CCCl`, the growth was 92.8%.
Consider `NC(Cc1ccc2c(c1)OCO2)c1ccc2c(c1)OCO2` (configuration not stated), for which the growth was 75.4%.
The same measure, in the same setting: next, `COc1ccc(-c2ccc(OC)c(OC)c2OC)cc1`: -11% (active); `CC[C@@]1(C2O[C@@H](C3O[C@@](O)(CC)[C@H](C)C[C@@H]3C)C[C@@H]2C)CC[C@H]([C@]2(C)CCC3(C[C@H](O)[C@@H](C)[C@@H]([C@H](C)[C@@H](OC)[C@H](C)C(=O)O)O3)O2)O1` (some centres not stated): 16%; `CC1(C)N=C(N)N=C(N)N1c1ccc(CCCCc2ccc(S(=O)(=O)F)cc2)c(Cl)c1`: 63.2%.
Same read-out and setting: next, `COc1ccc(C2=NN(c3ccccc3)C(c3sc(N(CCCl)CCCl)nc3Cl)C2)cc1` (configuration not stated): 74.2%; `N#CC1c2ccccc2C=CN1C(=O)c1ccc(N(CCCl)CCCl)cc1` (configuration not stated): 79.6%.
Regarding `CSc1ccccc1NP1(=O)OCC(C)([N+](=O)[O-])CO1` (configuration not stated), the growth is 86%.
As for `Cc1ccc(N)cc1[As]=[As]c1cc(N)ccc1C` (configuration not stated), the growth was -99.6% (active).
As to `C/C(=N/OC(=O)N(C)C)c1cc(Cl)ccc1Cl`, the growth was 82.1%.
As to `CCC(C)[C@H]1O[C@]2(C=C[C@@H]1C)C[C@@H]1C[C@@H](C/C=C(\C)[C@@H](OC3C[C@H](OC)C(O[C@H]4C[C@H](OC)[C@@H](O)[C@H](C)O4)[C@H](C)O3)[C@@H](C)/C=C/C=C3\CO[C@@H]4[C@H](O)C(C)=C[C@@H](C(=O)O1)[C@]34O)O2` (some centres not stated), the growth was 3.26% (active).
For the compound `CC1(C)N=C(N)N=C(N)N1c1ccc(CCCCc2ccc(S(=O)(=O)F)cc2)cc1`, the growth was 63.7%.
On the same count and under the same terms, in the case of `Cc1ccc(C(=O)C2CN(C)CCC2(O)c2ccc(C)cc2)cc1` (configuration not stated) it was 96%.
Still for that read-out and setting: in the case of `O=S(=O)(O)c1ccc(-c2ccc([As](=O)(O)O)cc2)cc1` it was 87.1%.
Take `O=C1NC(=O)C(CN2C(=O)C3(c4ccccc42)[C@H](Cl)C(=O)N3c2ccccc2)C(=O)N1` (some centres not stated): the growth is 52.7%.
Consider `O=[N+]([O-])c1cc([N+](=O)[O-])c(Cl)c(Cl)c1Cl`, for which the growth was 59.6%.
Take `C=CCC1(CC)C(=O)NC(=S)NC1=O`: the growth is 104%.
As for `C/C(=N/OC(=O)N(C)C)c1ccc(Cl)cc1Cl`, the growth was 79.2%.
Still for that read-out and setting: in the case of `CCC[CH2][Sn]([CH2]CCC)([CH2]CCC)[O]C(=O)CC` it was -99.6% (active).
Consider `O=C(NCc1ccc([N+](=O)[O-])cc1)Nc1ccc(S(=O)(=O)F)cc1`, for which the growth is 86.2%.
As for `n1nc(-c2nonc2-c2nn[nH]n2)n[nH]1`, the growth is 106%.
As for `CNC(=O)Oc1ccccc1-c1ccccc1`, the growth was 88.3%.
For `CC1(C)N=C(N)N=C(N)N1c1ccc(OCCCCOc2ccc(S(=O)(=O)F)cc2)c(Cl)c1`, the growth was 38.3%.
For the compound `CCCCOC(=O)c1ccccc1C(=O)O.CCCCOC(=O)c1ccccc1C(=O)O.[Cu+2]`, the growth is 104%.
Still for that read-out and setting: next, `O=[N+]([O-])c1ccc2cnn(CSP(=S)(c3ccccc3)c3ccccc3)c2c1`: 70.6%; `NC(=O)C(Cl)Cl`: 96.4%.
With `CCN(CC)c1ccc(C=C2C(=O)NC(=S)NC2=O)cc1`, the growth was 75.8%.
Turning to `Clc1ccc(SSC(Cl)(Cl)Cl)cc1`, the growth is 106%.
`[O]=[Sn]([CH]1CCCCC1)[CH]1CCCCC1`: the growth is -99.9% (active).
For the compound `ClCCN(CCCl)c1nc(Cl)c(C2CC(c3ccccc3)=NN2c2ccccc2)s1` (configuration not stated), the growth is 78.9%.
Same read-out and setting: next, `CC(=O)C1CCC2C3CC=C4CC(OC(=O)Cc5ccc(N(CCCl)CCCl)cc5)CCC4(C)C3CCC12C` (configuration not stated): 93.7%; `O=[N+]([O-])c1ccccc1N1CCNCC1`: 92.5%; `CC(=O)Nc1ccc(C=C2C(=O)NC(=O)NC2=O)cc1`: 84.2%.

The next experiment deals with SNB-19 CNS. The description is as above. The settings on record: 10 µM unless noted.
For the compound `ClCCN(CCCl)C(c1ccccc1)c1ccc(Cl)cc1` (configuration not stated), the growth was 81.6%.
Turning to `CCCCn1cc(C(=O)/C(C#N)=C/c2cc3ccccc3nc2Cl)c2cc(OC)ccc21`, the growth is 90.3%.
Turning to `CCCCNCCc1ccccn1`, the growth is 113%.
`CC(=O)C1C(=O)N(C)C(=O)N(C)C1=O`: the growth was 110%.
Take `CC1(C)N=C(N)N=C(N)N1c1cccc(C(=O)Nc2cccc(S(=O)(=O)F)c2)c1`: the growth was 97.3%.
Consider `C[C@]12CC[C@@H]3C4=C(CC[C@H]3[C@@H]1CC[C@@H]2O)CC(=O)CC4`, for which the growth was 95.2%.
For the compound `Oc1ccccc1OB(Oc1ccccc1O)N(CCCl)CCCl`, the growth was 87.2%.
Same read-out and setting: next, `NC(Cc1ccc2c(c1)OCO2)c1ccc2c(c1)OCO2` (configuration not stated): 93.6%; `COc1ccc(-c2ccc(OC)c(OC)c2OC)cc1`: 38.9%; `CC[C@@]1(C2O[C@@H](C3O[C@@](O)(CC)[C@H](C)C[C@@H]3C)C[C@@H]2C)CC[C@H]([C@]2(C)CCC3(C[C@H](O)[C@@H](C)[C@@H]([C@H](C)[C@@H](OC)[C@H](C)C(=O)O)O3)O2)O1` (some centres not stated): 31.1%.
For `CC1(C)N=C(N)N=C(N)N1c1ccc(CCCCc2ccc(S(=O)(=O)F)cc2)c(Cl)c1`, the growth is 38.7%.
On to `N#CC1c2ccccc2C=CN1C(=O)c1ccc(N(CCCl)CCCl)cc1` (configuration not stated), for which the growth is 82.4%.
The same measure, in the same setting: next, `CSc1ccccc1NP1(=O)OCC(C)([N+](=O)[O-])CO1` (configuration not stated): 97.1%; `Cc1ccc(N)cc1[As]=[As]c1cc(N)ccc1C` (configuration not stated): -47.5% (active).
Same read-out and setting: in the case of `C/C(=N/OC(=O)N(C)C)c1cc(Cl)ccc1Cl` it was 101%.
With `CCC(C)[C@H]1O[C@]2(C=C[C@@H]1C)C[C@@H]1C[C@@H](C/C=C(\C)[C@@H](OC3C[C@H](OC)C(O[C@H]4C[C@H](OC)[C@@H](O)[C@H](C)O4)[C@H](C)O3)[C@@H](C)/C=C/C=C3\CO[C@@H]4[C@H](O)C(C)=C[C@@H](C(=O)O1)[C@]34O)O2` (some centres not stated), the growth is 23.2%.
Take `Cc1ccc(C(=O)C2CN(C)CCC2(O)c2ccc(C)cc2)cc1` (configuration not stated): the growth is 118%.
Still for that read-out and setting: in the case of `O=S(=O)(O)c1ccc(-c2ccc([As](=O)(O)O)cc2)cc1` it was 97.7%; in that of `O=[N+]([O-])c1cc([N+](=O)[O-])c(Cl)c(Cl)c1Cl`, 73.5%.
For `C=CCC1(CC)C(=O)NC(=S)NC1=O`, the growth was 97.1%.
On the same count and under the same terms, next, `CCC[CH2][Sn]([CH2]CCC)([CH2]CCC)[O]C(=O)CC`: -75.6% (active); `O=C(NCc1ccc([N+](=O)[O-])cc1)Nc1ccc(S(=O)(=O)F)cc1`: 88.6%; `n1nc(-c2nonc2-c2nn[nH]n2)n[nH]1`: 105%.
Turning to `CNC(=O)Oc1ccccc1-c1ccccc1`, the growth was 97.7%.
With `CC1(C)N=C(N)N=C(N)N1c1ccc(OCCCCOc2ccc(S(=O)(=O)F)cc2)c(Cl)c1`, the growth is 24.4%.
On to `CCCCOC(=O)c1ccccc1C(=O)O.CCCCOC(=O)c1ccccc1C(=O)O.[Cu+2]`, for which the growth is 131%.
In the case of `NC(=O)C(Cl)Cl`, the growth is 99.2%.
Turning to `CCN(CC)c1ccc(C=C2C(=O)NC(=S)NC2=O)cc1`, the growth is 88.9%.
As for `Clc1ccc(SSC(Cl)(Cl)Cl)cc1`, the growth is 121%.
On the same count and under the same terms, in the case of `CC(=O)C1CCC2C3CC=C4CC(OC(=O)Cc5ccc(N(CCCl)CCCl)cc5)CCC4(C)C3CCC12C` (configuration not stated) it was 93.4%; in that of `Cc1ccccc1O`, 107%.
For `O=[N+]([O-])c1ccccc1N1CCNCC1`, the growth is 102%.
On to `CC(=O)Nc1ccc(C=C2C(=O)NC(=O)NC2=O)cc1`, for which the growth was 98.4%.
